The values below come from PubChem BioAssay AID493201 (National Center for Advancing Translational Sciences (NCATS), 2011).

Results filed as inconclusive are left out. A call without a number means that no potency is given here. Calls of active or inactive are those of the source. Calls come from the whole dose curve; as a rule, active = well fitted activation curve with a large enough effect; inconclusive = small, poorly fitted or top-dose-only effect; inactive = no such curve, though single readings can be large or run the other way.
Potency is the fitted concentration of half-maximal effect.

A short description of the experiment: qHTS Assay for Identifying a Potential Treatment of Ataxia-Telangiectasia: Secondary assay (no NCS) hit validation.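 Note: phosphorylated KAP1 signal as a proxy for ATM-like kinase activity.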 The following applies: A-T patient fibroblasts, AlphaLISA, no DNA damage added, 90 min; series mostly up to 76.9 µM. In outline:
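hTERT-immortalized A-T patient fibroblasts (F2112), 500 cells/well, exposed to compounds at up to 76.7 uM final without NCS at 37C. KAP-1 phosphorylation measured by AlphaLISA after lysis and 6 h detection at 25C.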
Turning to `CCN(CC)c1ccc2c(Cl)c(Br)c(=O)oc2c1`, the Potency entry was “inactive”.

`COc1cc(/C=C2\SC(=S)N(C(C(=O)O)c3ccccc3)C2=O)ccc1O` (centres undefined): the Potency entry was “inactive”. With `COC(=O)Cc1ccc(NC(=S)NCCSc2ccc(Cl)cc2)cc1` the entry was “inactive”. For `CCOC(=O)N1CCN(c2nc(N(c3ccccc3)c3ccccc3)nc(-n3ccnc3)n2)CC1`, the Potency entry is “inactive”.

Consider `CS(=O)(=O)c1ccc(-c2csc(-c3cccnc3)n2)cc1`, for which the Potency entry was “inactive”. With `Cc1oc2c(c(C)cc3oc(=O)c(CC(=O)NCC(=O)NCC(=O)O)c(C)c32)c1C` the figure was 3.28 µM (active); with `COc1ccccc1S(=O)(=O)Nc1ccc(-c2nnc3n2CCCCC3)cc1`, “inactive”. In the case of `COc1cc(CCC(C)NCc2ccccc2)ccc1O` (centres undefined), the Potency result is “inactive”. As to `N#C/C(=C/c1ccc(F)cc1)C(N)=S`, the Potency result is “inactive”. Turning to `CCOC(=O)c1[nH]c(COC(=O)c2ccccc2NC(=O)c2ccco2)c(C(=O)OCC)c1C`, the Potency entry is “inactive”. For `CC1=NOC2(C1)N(C)c1ccccc1C2(C)C` (centres undefined) the value was “inactive”. In the case of `CCC(=O)Nc1ccc(S(=O)(=O)c2ccc(NC(=O)CC)cc2)cc1`, the Potency result was “inactive”. `CCN1CCN(CC(=O)Nc2ccc(C(C)=O)cc2)CC1`: the Potency was 26 µM (active). With `c1ccc(CSc2nnc(-c3ccco3)n2Cc2ccco2)cc1` the entry was “inactive”; with `CNC(=O)Cc1csc2ccc(C)cc12`, “inactive”; with `CCC(C)Nc1nc(N)c([N+](=O)[O-])c(NCCO)n1` (centres undefined), “inactive”. As to `S=c1[nH]nc(COc2ccccc2)n1/N=C/c1ccccc1Cl`, the Potency result is “inactive”. For `O=C(c1nn2c(C(F)(F)F)cc(-c3ccc(F)cc3)nc2c1Cl)N1CCOCC1` the value was “inactive”; for `Cc1ccc(NC(=O)Nc2cccnc2)cc1NC(=O)Nc1cccnc1`, “inactive”.
